In all, about 5,500 compounds went through this assay and about 2,000 (36%) were called active. Another 18% or so got no clear call; they are omitted. Rule as the data show it: active = normalized growth mostly below about 0.91 (no sharp cut-off); inconclusive = no clear call, values can overlap the other calls; inactive = mostly above about 0.92. The list shows a part of the results.
Test: chemical genetic growth profiling, strain panel (AID 1159580);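 also: tested at 20 µM; growth read once vehicle control cultures reached saturation at 30 °C; 1 = growth at the plate median or of vehicle wells; lower values mean less growth of the strain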
Conditions: growth OD

Measured: normalized growth

CC(C)(C)OC(=O)N1CCN(Cc2ccccc2)CC1
inactive: S. cerevisiae deletion strains, locus YAL013W, strain DEP1, hits give low values 1 | S. cerevisiae deletion strains, locus YBR229C, strain ROT2, hits give low values 1 | S. cerevisiae deletion strains, locus YDL101C, strain DUN1, hits give low values 1.02 | S. cerevisiae deletion strains, locus YDR150W, strain NUM1, hits give low values 1.03 | S. cerevisiae deletion strains, locus YEL061C, strain CIN8, hits give low values 0.98 | S. cerevisiae deletion strains, locus YGR078C, strain PAC10, hits give low values 0.999 | S. cerevisiae deletion strains, locus YGR229C, strain SMI1, hits give low values 1.02 | S. cerevisiae deletion strains, locus YHR030C, strain SLT2, hits give low values 1.08 | S. cerevisiae deletion strains, locus YHR087W, strain rtc3, hits give low values 0.991 | S. cerevisiae deletion strains, locus YJR043C, strain POL32, hits give low values 0.998 | S. cerevisiae deletion strains, locus YJR075W, strain HOC1, hits give low values 1 | S. cerevisiae deletion strains, locus YKL190W, strain CNB1, hits give low values 1.01 | S. cerevisiae deletion strains, locus YLR039C, strain RIC1, hits give low values 0.967 | S. cerevisiae deletion strains, locus YLR058C, strain SHM2 (second series), hits give low values 0.986 | S. cerevisiae deletion strains, locus YLR085C, strain ARP6, hits give low values 0.997 | S. cerevisiae deletion strains, locus YLR262C, strain YPT6, hits give low values 1.04 | S. cerevisiae deletion strains, locus YML094W, strain GIM5, hits give low values 0.989 | S. cerevisiae deletion strains, locus YMR219W, strain ESC1, hits give low values 0.994 | S. cerevisiae deletion strains, locus YMR263W, strain SAP30, hits give low values 1.01 | S. cerevisiae deletion strains, locus YNL153C, strain GIM3, hits give low values 1 | S. cerevisiae deletion strains, locus YNL298W, strain CLA4 (second series), hits give low values 1.01 | S. cerevisiae deletion strains, locus YNL322C, strain KRE1, hits give low values 1 | S. cerevisiae deletion strains, locus YNR030W, strain Alg12, hits give low values 0.992 | S. cerevisiae deletion strains, locus YOL006C, strain TOP1, hits give low values 1.08 | S. cerevisiae deletion strains, locus YPL055C, strain LGE1, hits give low values 1.03 | S. cerevisiae deletion strains, locus YPL241C, strain CIN2, hits give low values 1.01 | S. cerevisiae deletion strains, locus YPR135W, strain CTF4, hits give low values 1.04 | S. cerevisiae strains, strain wild type, hits give low values 1.02
